Measured values taken from PubChem BioAssay AID1688 (National Center for Advancing Translational Sciences (NCATS), 2009).
The whole screen tested about 220,000 compounds, of which about 2,400 (1.1%) were called active. Roughly 7% stayed inconclusive and do not appear here. The full list was thinned out, with actives kept by preference. Unmarked numbers belong to inactive results. Calls follow the shape of the dose curve; as a rule, active = well fitted inhibition curve with a large enough effect; inconclusive = small, poorly fitted or top-dose-only effect, or effect the other way; inactive = no such curve, though single readings can be large or run the other way.

assay: qHTS Multiplex Assay to Identify Dual Action Probes in a Cell Model of Huntington: Aggregate Formation (GFP); conditions: PC12 HttQ103-GFP aggregates, Acumen cytometry, 40 h; series mostly up to 9.22 µM; activity change, negative = inhibition: at the top concentration; also: nearly all actives have a fitted effect of over 60% in size
Outline: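 PC12 cells with ecdysone-inducible HTT exon1 Q103-GFP, induced by 100 nM tebufenozide, given compounds in a concentration series. GFP aggregates (1–25 um, 6 SD above background) counted in lysates by laser-scanning cytometry, 488 nm excitation.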
% is scaled to controls: 0 for no effect and ±100 for the full control effect; potency is read from the fitted curve at half-maximal effect.

Row | Structure (SMILES) | activity change, negative = inhibition | Potency
1 | Cc1cc(C(=O)CSc2nc(N)cc(=O)[nH]2)c(C)n1Cc1ccco1 | 0.897% | –
2 | COc1ccc(NC(=O)C(Br)C(C)C)cc1 (centres undefined) | – | 0.891 µM (active)
3 | COc1ccc(NC(=O)C(C)SCc2ccccc2)cc1 (centres undefined) | 9.72% | –
4 | O=C(O)CC1(CC(=O)Nc2cccc(C(F)(F)F)c2)CCCC1 | 35.4% | –
5 | O=S(=O)(Nc1ccccn1)c1ccc(Oc2ccccc2)cc1 | -9.45% [at 46.1 µM] | –
6 | CC(NC(=S)NNS(=O)(=O)c1ccc(C(C)(C)C)cc1)c1ccccc1 (centres undefined) | -16.9% | –
7 | O=C(CCCN1C(=O)/C(=C\c2ccco2)SC1=S)Nc1cccc2ccccc12 | 24.3% | –
8 | COCCn1c(C)cc(C(=O)CSc2ncnc3sc4c(c23)CCC4)c1C | – | 6.31 µM (active)
9 | Cc1ccc(NC(=O)c2ccc(S(=O)(=O)NCC3CCCO3)cc2)cc1C (centres undefined) | 0.556% | –
10 | COc1ccc(N(Cc2ccccc2)S(=O)(=O)c2cccc(C(=O)O)c2)cc1 | 39.5% | –
11 | Cc1nc2ccccc2c(-c2ccccc2)c1C(=O)c1ccccc1 | -13.7% [at 46.1 µM] | –
12 | CN(C)c1ccnc2sc3c(=O)n(Cc4ccccc4)cnc3c12 | – | 7.08 µM (active)
13 | COc1ccc(-c2nn(C)c(=O)c3ccccc23)cc1NC(=O)COc1ccccc1 | -17.9% [at 46.1 µM] | –
14 | CCOC(=O)c1c(-c2ccc(C)cc2C)csc1NC(=O)CSc1nnnn1C | – | 11.2 µM (active)
15 | CN1C(=O)c2ccc(NC(=O)C3CCCCC3)cc2C1=O | 3.28% [at 46.1 µM] | –
16 | CN(C)c1cc[n+](Cc2ccccc2)cc1 | – | 7.08 µM (active)
17 | O=C(Nc1ccc(N2CCOCC2)nc1)c1c(F)cccc1F | 10.4% | –
18 | CCc1ccc(S(=O)(=O)NCC(O)COc2ccc(OC)cc2)cc1 (centres undefined) | -7.53% | –
19 | CCc1cc2c(N3CCN(c4nnc(CC)s4)CC3)ncnc2s1 | – | 17.8 µM (active)
20 | COC(=O)CNc1nc(Cl)nc(N2CCC(C)CC2)n1 | 3.06% | –
21 | CCC(=O)Nc1ccc(C(=O)Nc2cccc(OC)c2)cc1 | 0.618% [at 46.1 µM] | –
22 | O=C(C1=C(O)C(=O)N(CCOCCO)C1c1ccccn1)c1cccs1 (centres undefined) | -9.5% | –
23 | COC(=O)c1sccc1NN1C(=O)c2ccccc2C1=O | -15.1% | –

Row | Structure (SMILES) | activity change, negative = inhibition | Potency
24 | COc1ccc(Cn2c(=O)sc3ccccc32)cc1OC | – | 0.631 µM (active)
25 | COc1ccc(-c2csc(NC3OC(=O)c4ccccc43)n2)cc1 (centres undefined) | -6.69% | –
26 | C/C(=N/NC(=O)c1ccn(C)n1)c1ccncc1 | 8.06% | –
27 | O=C1CC2(CC(c3ccc(Cl)cc3)=NO2)C(=O)N1c1ccccc1 (centres undefined) | -18.5% | –
28 | CC(=O)Nc1nc(C)c(-c2csc(Nc3ccc(S(N)(=O)=O)cc3)n2)s1 | -10.9% | –
29 | O=C(Cc1c(F)cccc1Cl)Nc1ncc([N+](=O)[O-])s1 | – | 10 µM (active)
30 | O=C(NNS(=O)(=O)Cc1ccccc1)c1ccc([N+](=O)[O-])cc1 | -27.8% | –
31 | CCC(C)N1C(=S)SC(C)(C)C1N(O)C(=O)NC1CCCCC1 (centres undefined) | 36.2% | –
32 | COc1ccc2[nH]c(=S)cc(C)c2c1 | 19.9% | –
33 | CCOc1cccc(C(=O)Nc2cccnc2)c1 | 9.21% [at 46.1 µM] | –
34 | CCOc1ccc(NC(=O)CCC(=O)N/N=C/c2ccc([N+](=O)[O-])s2)cc1 | -1.14% [at 46.1 µM] | –
35 | CCOc1ccc(NC(=O)c2ccccc2NS(C)(=O)=O)cc1 | 20.3% | –
36 | O=C(CC(O)(C(F)(F)F)C(F)(F)F)Nc1ccc(Cl)c(Cl)c1 | – | 5.01 µM (active)
37 | Cc1cc2ncn(CCCCOc3ccccc3)c2cc1C | – | 11.2 µM (active)
38 | COC(c1ccccc1)(c1ccccc1)C(Oc1nc(C)cc(C)n1)C(=O)O (centres undefined) | 12.9% [at 46.1 µM] | –
39 | Cn1c(=O)c(=O)n(C)c2cc(S(=O)(=O)NCCN3CCN(c4ccccc4F)CC3)ccc21 | -1.75% | –
40 | NC(=O)C(=O)N/N=C/c1ccc([N+](=O)[O-])o1 | -100% [at 46.1 µM] | –
41 | OCCCNc1nccc(-c2cc(Nc3cccc(Cl)c3)ncn2)n1 | – | 0.794 µM (active)
42 | O=c1[nH]c(N2CCN(Cc3ccc4c(c3)OCO4)CC2)nc2c1CCCC2 | 7.27% [at 46.1 µM] | –
43 | CCc1ccc(NC(=O)N2CCN(c3ccccc3)CC2)cc1 | 6.28% [at 46.1 µM] | –
44 | Cc1ccc(S(=O)(=O)N2CCN(C(=O)COC(=O)c3c(C)noc3C)CC2)c(C)c1 | -9.73% | –
45 | O=C(CSc1nc2[nH]ncc2c(=O)n1-c1ccccc1)N1CCCc2ccccc21 | 1.39% [at 46.1 µM] | –
46 | NCCCCC(N)C(=O)O (centres undefined) | -9.12% [at 46.1 µM] | –

Row | Structure (SMILES) | activity change, negative = inhibition | Potency
47 | C/C(=N\NC(=O)Cc1ccc(F)cc1)c1ccc(F)cc1 | -15.3% [at 46.1 µM] | –
48 | O=C(N/N=C/c1ccc2c(c1)OCO2)c1ccc(Cn2cc([N+](=O)[O-])cn2)o1 | 16.5% [at 46.1 µM] | –
49 | O=C(NCc1cccnc1)C(=O)Nc1nc(-c2ccccc2)cs1 | -4.94% | –
50 | Cn1nnc(NC(=O)CSc2ncn[nH]2)n1 | -1.4% [at 46.1 µM] | –
51 | Cc1ccc(C(O)P(=O)(OC(C)C)c2ccc(N(C)C)cc2)cc1 (centres undefined) | 15.4% | –
52 | Cc1nc(CNS(=O)(=O)c2ccc(Oc3ccccc3)cc2)cs1 | – | 10 µM (active)
53 | CCC(=O)/C=C1\Sc2ccccc2N1CC | -1.12% [at 46.1 µM] | –
54 | O=C(O)CCCCCNc1ncnc2ccc(Br)cc12 | -18.6% | –
55 | Oc1c(Cl)cc(Cl)c(Cl)c1Cc1c(O)c(Cl)cc(Cl)c1Cl | – | 5.62 µM (active)
56 | Cc1nnc(-c2ccc(Oc3ccc(C)c(C)c3)c([N+](=O)[O-])c2)o1 | – | 11.2 µM (active)
57 | O=C(Nc1cccc(-c2nc3ccccc3[nH]2)c1)c1ccc(C(=O)Nc2cccc(-c3nc4ccccc4[nH]3)c2)cc1 | 29% | –
58 | CCNC(=S)N1CCN(C(=O)c2ccco2)CC1 | 9.98% [at 46.1 µM] | –
59 | Nc1ccc(C(=O)OCC(=O)NC2CCS(=O)(=O)C2)cc1[N+](=O)[O-] (centres undefined) | 1.88% | –
60 | N#Cc1c(C(F)(F)F)cc(-c2cccs2)nc1N1CCCCC1 | -10.4% | –
61 | CCn1c(SCc2ccc(C)cc2)nnc1-c1nn(-c2ccccc2)ccc1=O | 9.93% [at 46.1 µM] | –
62 | O=C(CCCO)N/N=C/c1cc(Br)ccc1O | – | 7.94 µM (active)
63 | COc1cc(NC(=O)c2cccnc2SC)cc(OC)c1 | -3.73% [at 46.1 µM] | –
64 | Clc1ncn(CCOc2ccccc2)c1Cl | -7.07% | –
65 | O=C(Nc1ccccc1C(F)(F)F)N1CCCC1c1cccnc1 (centres undefined) | 3.58% | –
66 | COc1cc2c(cc1OC)[C@@H](Cc1cc(OC)c(OC)c(OC)c1)[N+](C)(CCCOC(=O)CC/C=C/CCC(=O)OCCC[N+]1(C)CCc3cc(OC)c(OC)cc3[C@H]1Cc1cc(OC)c(OC)c(OC)c1)CC2 (some centres undefined) | -4.74% [at 46.1 µM] | –
67 | COCCN1C2=C(COC(C)(C)C2)C(=S)NC1c1ccccc1 (centres undefined) | 23.8% | –
68 | Brc1ccc2c(c1)[C@H]1OCC[C@H]1[C@@H](c1cccs1)N2 | -17.7% | –
69 | Cc1c(S(=O)(=O)NCc2ccccc2)c(=O)n(C)c(=O)n1C | 34.1% | –
